# Assay results: the supplement of paper PMC8699584
# Values joined by “and” are separate entries in the source; they are usually repeats but may differ in a detail not shown here. Identical values can stand only once. Counter-ions that a name gives are not always drawn. ± gives the standard deviation of the averaged measurements.
# Tested on: Mv4-11
# Experiment: cell viability relative to DMSO control (bortezomib = 0%); higher = less growth inhibition
# Conditions: 10 nM; 72 h
# Summary of the method: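 FLT3-ITD+ acute myeloid leukemia cells were dispensed onto a library of 679 approved and investigational compounds in 384-well plates, at 1000 cells per well in 50 µL and a single 10 nM dose, for 72 h. The screen was run in duplicate. Cell viability was read by CellTiter-Glo luminescence on an EnVision reader. Values were converted to percentages by per-plate linear regression between DMSO-treated cells (100%) and positive-control-treated cells (0%).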
row,Compound,cell viability
1,CC#CC(=O)N1CCC[C@H]1c1nc(-c2ccc(C(=O)Nc3ccccn3)cc2)c2c(N)nccn12 [Acalabrutinib],125.6 ± 1.1%
2,O=C1NC(=O)/C(=C/c2ccc3c(c2)OC(F)(F)O3)S1,104 ± 34%
3,Nc1cccc(-c2cc3c(Oc4cccc(O)c4)ncnc3[nH]2)c1,112 ± 13%
4,Cc1cccc(CC(=O)N2CCc3c2ccc(-c2cn(C)c4ncnc(N)c24)c3F)n1,119 ± 22%
5,Cc1nc(-c2cn3c(n2)-c2ccc(-c4cnn(C(C)(C)C(N)=O)c4)cc2OCC3)n(C(C)C)n1,123 ± 5.4%
6,C[C@@]1(C(=O)Nc2ccc(F)nc2)CCCN1c1nc(Nc2cc(C3CC3)n[nH]2)c2cccn2n1,127 ± 2.5%
7,O=C(Nc1cccnc1)c1cc(-c2ccnc(F)c2)ccc1OCc1ccccc1,105 ± 2.3%
8,C=CC(=O)Nc1cc(Nc2nccc(-c3cn(C)c4ccccc34)n2)c(OC)cc1N(C)CCN(C)C,114 ± 3.5%
9,Cc1ccc(S(=O)(=O)/C=C/C#N)cc1,98.8 ± 3.1%
10,N#Cc1c(NC(=O)c2cccc3ccccc23)sc2c1CCCC2,114 ± 4.2%
11,Nc1ncnc2c1ncn2C1OC(COP(=O)(O)O)C(O)C1O (centres undefined) [Adenosine 5'-monophosphate monohydrate],97.2 ± 0.99%
12,COc1cc(-c2cc(-c3cccc(O)c3)cnc2N)cc(OC)c1OC,106 ± 6.8%
13,N#Cc1c(Oc2ccc(F)c(NC(=O)Cc3cccc(C(F)(F)F)c3)c2)ccc2nc(NC(=O)C3CC3)sc12,114 ± 6.7%
14,Oc1c2ccccc2c2c3c(cccc13)N=N2,103% and 104%
15,CC(=O)c1cnc2ccc(-c3cc(Cl)c(O)c(Cl)c3)nc2c1N[C@H]1CC[C@H](CN(C)C)CC1,80.6 ± 6.8%
16,CCCS(=O)(=O)Nc1ccc(F)c(C(=O)c2c[nH]c3ncc(Cl)cc23)c1F,135 ± 12%
17,CNC(=O)CN1CCC(Oc2cc3c(Nc4cccc(Cl)c4F)ncnc3cc2OC)CC1 [AZD8931 (Sapitinib)],116 ± 4.9%
18,O=C(NCc1cccc(O)c1)Nc1nc(-c2ccncc2)cs1,121 ± 9%
19,Cn1cc(-c2ccc3ncc(Cc4ccc5ncccc5c4)n3n2)cn1,119 ± 16%
20,O=C(O)c1ccc(Nc2ncc3c(n2)-c2ccc(Cl)cc2C(c2c(F)cccc2F)=NC3)cc1,107 ± 3.6%

row,Compound,cell viability
1,C=C1C[C@@]2(O)O[C@@]3(C[C@H]2C(C)C)[C@@H](C)CC[C@@H]13 [Curcumol],97.2 ± 4.6%
2,O=C1c2cccc(O)c2C(=O)c2c(O)cccc21 [Antrapurol],109 ± 3.2%
3,CCCCCCCCCC(=O)CC(O)S(=O)(=O)O (centres undefined) [Sodium houttuyfonate],106 ± 1.1%
4,COc1cc(Nc2ncc3c(n2)-c2ccc(Cl)cc2C(c2c(F)cccc2OC)=NC3)ccc1C(=O)O [MLN8237(Alisertib)],114 ± 4.2%
5,CC(=O)Nc1cccc(-n2c(=O)n(C3CC3)c(=O)c3c(Nc4ccc(I)cc4F)n(C)c(=O)c(C)c32)c1,107 ± 1.9%
6,CNc1nc(Nc2cnn([C@H]3CCN(C4COC4)C[C@@H]3F)c2Cl)ncc1C(F)(F)F,106 ± 2.4%
7,Cc1cc(NC(=O)c2cccc(NC(=O)/C=C/CN(C)C)c2)ccc1Nc1nccc(-c2cccnc2)n1,113 ± 5.2%
8,CC(C)c1ccc2c(c1)CC[C@H]1[C@](C)(CN)CCC[C@]21C [Leelamine],101 ± 9.8%
9,COC(=O)c1ccc2c(c1)NC(=O)/C2=C(\Nc1ccc(N(C)C(=O)CN2CCN(C)CC2)cc1)c1ccccc1,99.8 ± 8.2%
10,CCN(CC)CCCCNc1ncc2cc(-c3cc(OC)cc(OC)c3)c(NC(=O)NC(C)(C)C)nc2n1,113% and 119%
11,Cn1cc(C2=C(c3cccc(N)c3)C(=O)NC2=O)c2ccccc21,113 ± 3.2%
12,COc1cc2ncnc(Nc3cccc(Cl)c3)c2cc1OC,108 ± 7.1%
13,FC(F)(F)c1ccc(CNc2ccc(Cc3c[nH]c4ncc(Cl)cc34)cn2)cn1,105 ± 16%
14,Cc1c(C)c2c(c(C)c1O)CC[C@@](C)(CCC[C@H](C)CCC[C@H](C)CCCC(C)C)O2 [Vitamin E],107 ± 16%
15,CCN1/C(=C/C(C)=O)Sc2ccc(OC)cc21,104 ± 6.5%
16,CNC(=O)Nc1cc(Oc2cncc(C)c2)c(-c2ccc(OCC(C)(C)O)nc2)cn1,101 ± 6.8%
17,CCN(CC)CC(=O)Nc1c(C)cccc1C [Lidocaine Hydrochloride hydrate],113 ± 8.3%
18,Cc1ccc(C(=O)Nc2ccc(CN3CCN(C)CC3)c(C(F)(F)F)c2)cc1C#Cc1cnc2[nH]ncc2c1 [GZD824 Dimesylate],-9.27 ± 10%
19,N#C/C(=C(/N)Sc1ccc(N)cc1)c1ccccc1C(F)(F)F,110 ± 8.3%
